Source: PubChem (National Center for Advancing Translational Sciences (NCATS))
An excerpt weighted towards active compounds, which were near 2.9% of everything screened.
ATXN viability: viability counter-screen for ATXN expression inhibitors; S2 cells (HEK-293 line with an ATXN2-luciferase reporter) viability, CellTiter-Fluor protease fluorescence, 24 h; Potency, µM (series often up to 56.7 µM), most hits filed as cytotoxic; 400,000 tested, 0.49% active; AID 651635; also: nearly all actives have a fitted effect of over 40% in size
ATXN2 expr inh: ATXN2 expression inhibition; HEK-293 ATXN2-luciferase reporter, luminescence, 24 h; Potency, µM (top dose mostly 57 µM), without a hit: at the highest dose activity change, negative = inhibition, actives largely listed as inhibitors; 360,000 tested, 0.72% active; AID 1745845; also: % is scaled to controls: 0 for no effect and ±100 for the full control effect; nearly all actives have a fitted effect of over 55% in size
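qHTS (up to 57 uM final) was run with 24 h compound exposure of reporter cells at 37 °C. Each well was multiplexed: SteadyGlo luminescence measured ATXN2-luciferase expression after a fluorogenic Gly-Phe-AFC viability readout (25 uM final).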
A549 viability: counter-screen for Nrf2 inhibitors: cytotoxicity in A549 cells. Potency, µM (highest dose often 46 µM), for inactives: at the highest dose activity change, negative = cytotoxicity, usual class: inhibitors. 390,000 tested, 0.16% active. A549 ARE-Fluc cells, CellTiter-Fluor viability, 18-24 h; also: % is scaled to controls: 0 for no effect and ±100 for the full control effect
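A549 ARE_Fluc cells in 5% FBS OPTI-MEM were exposed to compounds in concentration-response for 18-24 h at 37 deg C. Viability was read by CellTiter-Fluor fluorescence (Ex 405/Em 525) after 30 min, before the luciferase read.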
Nrf2 activator: Nrf2 pathway activation; 410,000 tested, 0.31% active; AREc32 ARE-luciferase reporter (MCF7-derived line), luminescence, 24 h; Potency, µM (doses to about 46.1 µM), for the others: top-dose activation, usual class: activators; AID 624171; also: % of control where 0% means no effect; nearly all actives have a fitted effect of over 65% in size
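Quantitative high-throughput format: AREc32 reporter cells, 1000 per well, received compound by pin transfer and were incubated 24 hr at 37 deg C, 5% CO2, before Steady-Glo luminescence detection.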
Nrf2 inh: blocks Nrf2 signaling; A549 ARE-Fluc reporter, luciferase luminescence, 18-24 h; Potency, µM (series often up to 46 µM), for the others: top-dose activity change, negative = inhibition, most hits filed as inhibitors; 360,000 tested, 2.1% active; also: % is scaled to controls: 0 for no effect and ±100 for the full control effect; nearly all actives have a fitted effect of over 60% in size
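Nrf2 activity is the BugLite luminescence, read 15 min after reagent at room temperature, following CellTiter-Fluor cytotoxicity readout (30 min, 37C). Compound titrations were applied for 18-24 h to 5000 A549 ARE_Fluc cells/well in 5% FBS OPTI-MEM.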
* = called active by the depositor; i = inactive; ? = inconclusive; · = not tested or not shown; [ ] = another dose, or the depositor's remark. Calls follow the shape of the dose curve; as a rule, active = well fitted curve in the direction sought with a large enough effect; inconclusive = small, poorly fitted or top-dose-only effect, or another doubt; inactive = no such curve, though single readings can be large; an effect the other way counts as inactive or inconclusive. Potency is read from the fitted curve at half-maximal effect.

SMILES | ATXN viability | ATXN2 expr inh | A549 viability | Nrf2 activator | Nrf2 inh
O=C1/C(=C/c2cccnc2)CCC/C1=C\c1cccnc1 | 11µM* | 18µM* | -4% | ? | 4%
Cc1ccc2cc3c(NC(=O)c4ccco4)nn(C)c3nc2c1 | i | -18% | 2% | 3.2µM* | ?
Cc1csc2ncnc(N3CCN(C(=S)Nc4ccc(C(F)(F)F)cc4)CC3)c12 | i | · | -6% | 7% | 26µM*
O=C(Nc1nc2ccccc2n1CCN1CCOCC1)c1ccc(COc2ccccc2Br)o1 | ? | ? | -16% | 3% | 13µM*
COc1ccc(OC)c(NC(=O)CSc2nncc3ccccc23)c1 | i | 5% | ? | 0% | -10%
O=C(CSc1nc2ccccc2c(=O)n1Cc1ccco1)c1ccc(F)cc1 | i | 3% | 2%[1.84 µM] | 0% | 12µM*
COc1ccc(C(=O)N/N=C/c2ccccn2)cc1OC | i | -7% | -5% | 0% | ?
COc1ccc(C(=O)N/N=C/c2cc(Br)ccc2O)cc1OC | i | 1.4µM* | 0% | 0% | -24%
CCc1ccc2nc(N3CCN(C(=O)C4CC4)CC3)sc2c1 | · | · | -7% | 0% | ·
COc1ccc(C2c3c(nc(CCc4ccccc4)[nH]c3=O)Oc3ccc4ccccc4c32)cc1OC (configuration not stated) | · | · | 5% | · | 6%
COc1ccc(C(O)(C2CCCCC2)C(CN2CCOCC2)c2ccccc2)cc1 (configuration not stated) | i | -9% | -16% | 0% | 21µM*
CC(=O)c1c(C)oc2ccc(NS(=O)(=O)c3ccc(C)cc3)cc12 | ? | -4% | -16% | 0% | -16%
COc1ccc(C(=O)CC(=O)C(=O)Nc2ccc(Cl)cc2)cc1 | i | 1% | 0% | 2% | 6%
COc1cc(CNc2nnnn2C)ccc1OCc1ccc(F)cc1Cl | ? | · | 2% | 3% | -10%
CCOc1ccc(N(C)C(=O)C2CCN(S(=O)(=O)c3c(C)noc3/C=C/c3ccc(C)cc3)CC2)cc1 | · | · | -4% | -1% | ·
CN(C)c1ccc(CNC(=O)Cn2c(=O)oc3cc(S(=O)(=O)N4CCCCCC4)ccc32)cc1 | · | · | 3% | -1% | ·
COc1cccc(CN2C(=O)NC(C)(C3CCN(Cc4ccc(C)o4)CC3)C2=O)c1OC (configuration not stated) | i | · | · | · | ·
CC(=O)Nc1ccccc1-c1nc(CNC(=O)c2ccc(-c3ccccc3F)cc2)c(C)o1 | i | · | · | · | ·
CC(=O)c1ccc(-n2nnnc2SCC(=O)Nc2cccc(NC(=O)c3ccco3)c2)cc1 | i | 6% | -13% | 7% | 23µM*
NS(=O)(=O)c1ccc(NC(=S)NC(=O)/C=C/c2cccs2)cc1 | i | 4% | -5% | 2% | 5%
Cc1ccc2c(c1)N(CCC(=O)NCc1ccccc1Cl)C(=O)CO2 | i | -9% | -4% | 0% | ?
O=C(CSc1ncnc2scc(-c3ccccc3)c12)N1CCN(c2ccccc2F)CC1 | i | 4% | 12% | -1% | ?
O=C(Nc1ccccc1C(=O)N/N=C/c1ccco1)c1ccccc1 | i | -7% | 1% | 3.5µM* | 4%
COc1ccc2c(c1)c(/C=C/c1cc[n+](C)cc1)cn2C | i | · | -1% | 8% | 12µM*
Cc1ccc(-c2noc(CSc3nnc(-c4ccncc4)n3-c3ccc(C)cc3)n2)cc1 | i | -22% | -15% | -1% | ?
SMILES | ATXN viability | ATXN2 expr inh | A549 viability | Nrf2 activator | Nrf2 inh
COc1ccc(CNC(=O)c2cnn(-c3ccc(C)cc3)c2-n2cccc2)cc1OC | · | · | -11% | -1% | ·
Cc1ccc(C2C3CSCC=C3C(C#N)=C(N)C2(C#N)C#N)cc1 (configuration not stated) | i | ? | ? | ? | 15µM*
O=C(C=Cc1ccco1)c1ccc2ccccc2c1 | ? | 42% | -3% | 7.9µM* | ?
O=C(CSc1nnc(-c2cccnc2)o1)c1cc2ccccc2oc1=O | i | 0% | -1% | 7.1µM* | ·
COc1ccc(-c2nc3c(c(=O)[nH]c(=O)n3Cc3ccccc3)n2Cc2ccccc2)cc1 | ? | ? | -15% | 0% | 15µM*
COc1ccc(C2Nc3ccccc3C(=O)N2Cc2cccc3ccccc23)cc1COc1ccc(NC(C)=O)cc1 (configuration not stated) | · | · | -1% | · | ?
COc1cccc(Cn2ncc3c4sc(C)cc4n(C)c3c2=O)c1 | · | · | -3% | · | -20%
Cc1ccc(-c2ccc(CN3C(CC(C)C)C(=O)N(Cc4cn(CCC5OCCCO5)nn4)CCS3(=O)=O)cc2)cc1 (configuration not stated) | · | 28µM* | · | -4% | ·
Brc1ccc2[nH]c3c(N4CCc5ccccc5C4)ncnc3c2c1 | i | ? | -13% | 3% | 9.2µM*
CCCCC[C@H]1CN(CCc2ccccc2)C(=O)[C@@H]1CC(=O)NCc1ccc(OC)cc1 | i | -28% | ? | 5% | 26µM*
O=C(O)c1cccc(-n2cccc2/C=C2\NC(=O)N(Cc3ccc(F)cc3)C2=O)c1 | i | -10% | -7% | 2% | 0%
OC1c2cc(Br)ccc2N=C2CCCCCN21 (configuration not stated) | i | 6% | · | 6% | ·
COc1cccc(CN2C(=O)C(C)N(C(=O)c3c(F)cccc3F)c3ccccc32)c1 (configuration not stated) | ? | · | -7% | 0% | 21µM*
CCOC(=O)c1cnc(SCC(=O)Nc2cc(OC)ccc2OC)nc1N | i | -28% | -18% | 0% | 10µM*
N#C/C(=C/c1cccs1)c1ccccn1 | i | 27% | -5% | ? | ?
COc1ccc(C[C@H]2CN3C(=NC[C@H]3C)N2CCNC(=O)c2ccc(C)c(Br)c2)cc1 | 28µM* | -18% | -12% | -2% | 5%
CC(C)C[C@H](NC(=O)[C@@H](NC(=O)c1cccc(-c2ccccc2)n1)[C@@H](C)O)B(O)O | · | 0.061µM* | · | · | ·
